Data taken from PubChem BioAssay.
Active and inactive are the calls of the source.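 How the source made its calls: active means mean inhibition over 43.08%, the solvent-only control mean plus 3 SD; inactive means the rest.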

target: Nuclear receptor coactivator 3 (Homo sapiens) (UniProt Q9Y6Q9); assay: SRC3 coactivator transcriptional activity inhibitors, confirmation, cell-based, luminescence, quadruplicate (AID 588792); conditions: HEK293 GAL4-SRC3 luciferase reporter, at 3.6 µM, active compounds read high;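 further: 0% = DMSO treated cells and 100% = gossypol at 36 µM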
Sequence (Q9Y6Q9 whole entry, looked up, the tested form may be a part): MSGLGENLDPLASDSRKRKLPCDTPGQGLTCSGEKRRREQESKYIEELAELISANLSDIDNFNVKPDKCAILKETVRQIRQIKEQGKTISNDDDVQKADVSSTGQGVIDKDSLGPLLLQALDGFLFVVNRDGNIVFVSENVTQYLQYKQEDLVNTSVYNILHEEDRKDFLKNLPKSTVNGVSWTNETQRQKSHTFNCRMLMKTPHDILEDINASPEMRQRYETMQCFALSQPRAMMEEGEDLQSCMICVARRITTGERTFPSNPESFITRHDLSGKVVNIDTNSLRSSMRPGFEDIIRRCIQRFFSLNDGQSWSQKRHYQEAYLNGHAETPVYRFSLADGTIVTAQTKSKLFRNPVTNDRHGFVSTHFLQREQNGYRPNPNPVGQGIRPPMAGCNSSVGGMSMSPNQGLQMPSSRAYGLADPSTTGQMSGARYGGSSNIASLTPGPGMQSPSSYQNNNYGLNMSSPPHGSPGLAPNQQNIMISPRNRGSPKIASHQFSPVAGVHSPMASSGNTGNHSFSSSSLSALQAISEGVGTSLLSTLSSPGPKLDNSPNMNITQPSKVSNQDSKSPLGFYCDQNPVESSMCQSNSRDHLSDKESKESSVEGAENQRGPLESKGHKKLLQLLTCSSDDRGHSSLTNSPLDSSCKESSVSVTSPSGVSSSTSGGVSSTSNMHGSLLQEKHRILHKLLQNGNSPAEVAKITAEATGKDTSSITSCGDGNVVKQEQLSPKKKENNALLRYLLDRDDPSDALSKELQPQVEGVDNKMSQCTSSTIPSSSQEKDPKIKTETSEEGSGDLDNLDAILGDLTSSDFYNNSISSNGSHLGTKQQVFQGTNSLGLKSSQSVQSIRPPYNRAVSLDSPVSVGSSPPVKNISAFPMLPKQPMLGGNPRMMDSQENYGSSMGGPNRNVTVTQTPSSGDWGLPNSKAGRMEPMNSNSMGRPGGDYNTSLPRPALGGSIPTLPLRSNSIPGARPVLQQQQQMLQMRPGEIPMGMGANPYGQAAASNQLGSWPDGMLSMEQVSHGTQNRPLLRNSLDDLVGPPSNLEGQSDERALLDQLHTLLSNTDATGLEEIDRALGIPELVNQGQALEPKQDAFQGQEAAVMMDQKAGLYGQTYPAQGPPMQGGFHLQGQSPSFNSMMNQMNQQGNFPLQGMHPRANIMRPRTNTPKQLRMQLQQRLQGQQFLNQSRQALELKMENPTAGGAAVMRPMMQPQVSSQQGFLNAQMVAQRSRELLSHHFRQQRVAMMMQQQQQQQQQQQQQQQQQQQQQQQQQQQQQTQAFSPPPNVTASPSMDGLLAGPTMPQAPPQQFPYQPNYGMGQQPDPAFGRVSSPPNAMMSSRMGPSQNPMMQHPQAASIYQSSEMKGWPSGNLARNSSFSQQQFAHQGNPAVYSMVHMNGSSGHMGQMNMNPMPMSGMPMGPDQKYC

inhibition, inactive:
COc1cc(/C=C(/C(=O)c2cccs2)c2nc3ccccc3[nH]2)cc(OC)c1O 31.4%, CCCCCCCN1C2=NCCCN2c2ccccc21 -5.13%, CCOc1ccc(N(CC)C(=O)Cc2c(C(=O)O)n(C)c3ccccc23)cc1 -8.28%, CCN(CC)S(=O)(=O)c1cc(NC(=O)C(C)OC(=O)c2[nH]c(C)c(C(C)=O)c2C)ccc1C (centres undefined) 16%, CCOc1ccc(N2C(=O)C(CC(=O)Nc3ccccc3)N(Cc3ccccn3)C2=S)cc1 (centres undefined) 9.7%, FC(F)(F)c1cccc(Nc2cc(-c3ccccc3)nc3ncnn23)c1 -2.25%, COc1ccc2c(O)c(-c3c(C)cc(C)cc3C)c(=O)[nH]c2c1 -14.3%, COc1ccc(/C=C/C(=O)C23CC4CC(CC(C4)C2)C3)cc1CN1CCOCC1 22.6%, Cc1ccc(C(=O)NC2c3ccccc3-c3ccccc32)cc1 11.3%, C#CCN(C[C@@H]1[C@@H](OC(=O)NCc2ccccc2F)[C@@H](OC(=O)NCc2ccccc2F)Cn2c(=O)ccc(=O)n21)S(=O)(=O)c1ccc(C)cc1 -2.92%, CC(C)(C)c1cc(C(=O)N/N=C/c2ccccc2O)n(-c2ccccc2)n1 35.7%, COCC(C)n1c(SCC(=O)NC(=O)Cc2ccccc2)nc2ccccc2c1=O (centres undefined) 19.1%

inhibition, active:
C/C(=N\NC(=O)c1c(C)nc2ccccn12)c1ccc(O)cc1O 52.7%, COC(=O)c1ccc2c(c1)C(C)(C)C(/C=C/c1ccc(O)cc1)=[N+]2C 66.6%
